Screens from PubChem.
A selection: hits, their analogues and other compounds. The true share with any hit is near 3.3%.
RE007 growth inh: less growth of the S. pombe RE007 Vpr strain; S. pombe RE007 Vpr strain, BacTiter-Glo ATP luminescence, 24 h; Potency, µM (titrated, usually from 92.2 µM), without a hit: at the highest dose activity change, negative = less growth, actives largely listed as inhibitors; 360,000 compounds, 0.21% hits; active = well fitted falling curve with a large enough effect; inconclusive = small, poorly fitted or top-dose-only effect; inactive = no such curve, though single readings can be large or run the other way; note: % is set by controls: 0 for no effect and ±100 for the full control effect; nearly all actives have a fitted effect of over 50% in size
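Fission yeast strain RE007, carrying one chromosomally integrated HIV-1 vpr copy, was seeded at OD 0.01 in PMG+AL medium with 23 nL pinned compound. After 24 h at 30 °C and 99% humidity, viability was read by BacTiter-Glo luminescence.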
SARS PLP yeast: SARS-CoV PLP inhibition in yeast. S. cerevisiae expressing SARS-CoV PLpro, growth rescue. Potency, µM (top dose mostly 32.9 µM), inactives show at the highest dose activity, positive = growth rescue, most hits filed as activators. 330,000 compounds, 0.19% hits; calls by dose curve; note: 0% is about no effect; nearly all actives have a fitted effect of over 55% in size
Sm TGR inh: S. mansoni TGR enzyme inhibition | purified TGR, DTNB reduction, TNB absorbance 405 nm | Potency, µM (doses to about 114 µM), without a hit: top-dose activity change, negative = inhibition, usual class: inhibitors | 360,000 compounds, 3% hits | AID 485364; note: % is set by controls: 0 for no effect and ±100 for the full control effect; nearly all actives have a fitted effect of over 60% in size
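First, TGR (20 nM dispensed) and NADPH were mixed with compound. Second, a 15 min room-temperature incubation followed. Third, further NADPH and then DTNB were added to start the reaction. Finally, TNB absorbance was monitored kinetically.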
Tb PYK inh: T. brucei pyruvate kinase inhibition | AID 624173 | 410,000 compounds, 0.12% hits | Q57TT1 | TbPYK enzyme, Kinase-Glo Plus ATP luminescence, 45 min | Potency, µM (doses to about 76.8 µM), without a hit: at the top dose activity, negative = inhibition, usual class: inhibitors; note: % is set by controls: 0 for no effect and ±100 for the full control effect; nearly all actives have a fitted effect of over 50% in size
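Assay buffer: 50 mM TEA pH 7.2, 100 mM KCl, 10 mM MgCl2, 0.05% BSA, 0.01% Tween-20. Pyruvate kinase from T. brucei plus substrate met compound, then ADP (130 uM final). Luminescence was read post 45 min RT.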
NS1 function inh: inhibitors of influenza NS1 protein function. Potency, µM (highest dose often 46.1 µM), for the others: at the top dose activity, positive = more growth. 270,000 compounds, 0.4% hits. AID 2326; calls by dose curve; note: actives are rising curves; nearly all actives have a fitted effect of over 50% in size
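A cell-based growth assay was used: compounds that relieve NS1-induced slow growth of budding yeast raise OD600. Assay medium was yeast nitrogen base with ammonium sulphate and -URA supplement, pH 6.0, with 2% galactose.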
LmPK inhibitor: inhibitors of Leishmania mexicana pyruvate kinase | purified LmPK, Kinase-Glo ATP luminescence, 1 h | 290,000 compounds, 0.37% hits | AID 1721 | Q27686 | Potency, µM (highest dose often 57.5 µM), without a hit: at the highest dose activity change, negative = inhibition, most hits filed as inhibitors; note: % is set by controls: 0 for no effect and ±100 for the full control effect
Target sequence (Q27686 whole entry, looked up): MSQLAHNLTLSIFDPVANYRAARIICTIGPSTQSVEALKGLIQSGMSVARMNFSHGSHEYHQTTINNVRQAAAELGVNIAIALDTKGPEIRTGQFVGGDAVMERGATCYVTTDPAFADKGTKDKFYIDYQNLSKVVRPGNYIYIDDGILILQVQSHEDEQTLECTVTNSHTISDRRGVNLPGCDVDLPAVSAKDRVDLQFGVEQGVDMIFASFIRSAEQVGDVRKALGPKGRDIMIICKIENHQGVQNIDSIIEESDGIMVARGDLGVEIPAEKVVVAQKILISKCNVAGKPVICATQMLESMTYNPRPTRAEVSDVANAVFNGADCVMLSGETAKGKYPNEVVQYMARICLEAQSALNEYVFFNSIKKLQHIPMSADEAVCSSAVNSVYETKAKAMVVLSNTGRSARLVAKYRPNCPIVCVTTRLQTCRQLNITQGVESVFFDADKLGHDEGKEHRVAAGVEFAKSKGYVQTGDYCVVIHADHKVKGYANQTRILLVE
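qHTS format; LmPK 0.1 nM; substrates PEP 0.5 mM and ADP 0.1 mM. One-hour room-temperature incubation, then coupled luciferase luminescence; 0.5 nM enzyme wells mark activation.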
An asterisk follows results filed as active; ? = inconclusive; nt = no result shown; [ ] = dose if it differs, or a comment. Unless noted, calls come from the whole dose curve; as a rule, active = well fitted curve in the direction sought with a large enough effect; inconclusive = small, poorly fitted or top-dose-only effect, or another doubt; inactive = no such curve, though single readings can be large; an effect the other way counts as inactive or inconclusive. Potency is the fitted concentration of half-maximal effect.

SMILES	RE007 growth inh	SARS PLP yeast	Sm TGR inh	Tb PYK inh	NS1 function inh	LmPK inhibitor
COc1ccccc1C(=O)Nc1nnc(SCc2cc(=O)c3cc(Cl)ccc3[nH]2)s1	nt	nt	-5%	-8%	nt	nt
Cc1ccccc1CC1(CO)CCCN(Cc2ccccc2Cl)C1 (configuration not stated)	1%	-3%	25µM*	-5%	18%	0%
Cc1ccc2nc(-c3ccccn3)[nH]c2c1	?	-16%	-12%	?	-38%	22µM*
O=C1c2ccccc2C(=O)c2c(NC3CCCCC3)ccc(Nc3ccc(S(=O)(=O)O)cc3)c21	nt	nt	nt	nt	-8%	nt
COc1ccccc1S(=O)(=O)Cc1ccc(C(=O)NCc2ccc(Cl)cc2)o1	nt	nt	-4%	1%	nt	nt
CC1CCN(C(CC(=O)c2ccccc2)C(=O)c2ccccc2)CC1 (configuration not stated)	4.5µM*	nt	nt	20µM*	nt	nt
CCn1c(O)c(C2=c3ccccc3=NC2=O)c2cc(Br)ccc21	-29%	-2%	6%	-4%	4%	-17%
Cc1nc2nc(-c3ccccc3)cn2nc1C	-9%	nt	-22%	-23%	-10%	13µM*
CC(C)N1C(=O)CC2(CC[N+](C)(CCOC(=O)C(O)(c3ccccc3)c3ccccc3)CC2)C1=O (configuration not stated)	2%	0%	-3%	-4%	?	-3%
Cn1c(=O)n(C/C=C/c2ccccc2)c(=O)c2c1nc1n2CCN1c1ccccc1	nt	nt	7%	-4%	nt	nt
O=C(CSc1nc(-c2cccs2)nc2cc(=O)[nH]n12)Nc1cccc(C(F)(F)F)c1	nt	nt	1%	-15%	nt	nt
COC(=O)C(C)Oc1ccc2c(c1)O/C(=C\c1ccco1)C2=O (configuration not stated)	-9%	-8%	20µM*	7%	-56%	-1%
COc1ccc(S(=O)(=O)N2CCN(C(=O)C3COc4ccccc4O3)CC2)cc1 (configuration not stated)	-5%	-9%	18µM*	-13%	nt	nt
Cc1ccc(C(=O)N2CCC(c3c[nH]c4ccccc34)(c3c[nH]c4ccccc34)CC2)cc1	nt	nt	10%	2%	nt	nt
N/C(=N\OC(=O)c1ccc(Cl)cc1Cl)c1cccnc1	-2%	-1%	0%	-3%	-7%	?
CC(C)NS(=O)(=O)c1ccc2c(c1)oc(=O)n2C	22%	-3%	89µM*	0%	3%	3%
CCS(=O)(=O)Nc1cccc(C2=NN(C(=O)c3ccco3)C(c3ccco3)C2)c1 (configuration not stated)	-3%	-2%	50µM*	0%	5%	1%
COc1ccc(C2/C=C\CNCC(=O)N2Cc2ccc(F)cc2)cc1 (configuration not stated)	-27%	1%	40µM*	4%	10%	0%
COc1ccc(C2=CC(c3ccccc3Cl)n3nc(-c4ccc(C)cc4)nc3N2)cc1 (configuration not stated)	nt	nt	-6%	-1%	nt	nt
CN(C)/C=C/C(=O)c1ccc(Br)cc1	-19%	-4%	nt	5%	-62%	-9%
COc1ccccc1NC1=C(N2CCCCC2)C(=O)c2ccccc2C1=O	?	11%	?	-6%	9%	-8%
C[C@H]1CCCC2(CC[N+](C)(CCC[N+](C)(C)C)CC2)C1 (some centres not stated)	nt	nt	nt	nt	-5%	nt
CC(CNC(=O)CCc1cn(Cc2ccccc2Cl)c2ccccc12)c1ccccc1 (configuration not stated)	nt	nt	1%	-1%	nt	nt
CC(C)OCCCn1c(=O)c2ccccc2n2c(-c3ccc(F)cc3)nnc12	nt	nt	-12%	-12%	nt	nt
O=C1CC(N2CCN(c3ccccc3Cl)CC2)C(=O)N1c1cccc(F)c1 (configuration not stated)	35µM*	-30%	40µM*	2%	-29%	0%
SMILES	RE007 growth inh	SARS PLP yeast	Sm TGR inh	Tb PYK inh	NS1 function inh	LmPK inhibitor
COc1ccc2c(c1)c1ccc3c(c1n2C)C(=O)C=CC3=O	nt	1%	1.3µM*	?	14%	?
CCC(CC)C(=O)Nc1ccccc1C(=O)OCc1cc(=O)n2nc(C3CCCCC3)sc2n1	nt	nt	-5%	-5%	nt	nt
FC(F)(F)c1nnc2c(Sc3ccccn3)nc3ccccc3n12	-4%	0%	25µM*	-12%	-12%	3%
Cc1ccc(C)c2c1c1ccccc1n2C	-12%	1%	2%	-2%	2%	1%
Cc1ccc(S(=O)(=O)c2ccc([N+](=O)[O-])cn2)cc1	?	-12%	0.1µM*	-2%	-94%	2%
CC(=O)O[C@H]1CC(C)(C)C(=C=C/C(C)=C/C=C/C(C)=C/C=C/C=C(C)/C=C/C=C(\C)C(=O)C[C@@]23O[C@]2(C)C[C@@H](O)CC3(C)C)[C@](C)(O)C1	-15%	1%	3.2µM*	-2%	-3%	1%
CNc1ccc(Br)cc(C(=O)/C=C/c2cccc(Cl)c2Cl)c1=O	-8%	0%	2.5µM*	-15%	0%	0%
CCC(=O)NC(c1ccco1)c1cc(Cl)c2ccccc2c1O (configuration not stated)	nt	-1%	?	5%	nt	nt
CCOC(=O)N1CCN(C(=O)C2COc3ccccc3O2)CC1 (configuration not stated)	0%	0%	5%	-7%	-12%	0%
CCN(c1ccccc1)S(=O)(=O)c1ccc(OC)c(NC(=O)c2c(C)noc2C)c1	-1%	-5%	-1%	-13%	nt	nt
CC1CCCN(S(=O)(=O)c2ccc(NC(=O)c3nc(SC(C)C)ncc3Cl)cc2)C1 (configuration not stated)	nt	nt	3%	-11%	nt	nt
Cc1ccc(-c2sc(-c3cccnc3)nc2CC(=O)O)cc1	20%	-2%	40µM*	-1%	nt	-2%
O=c1[nH]c2cc3c(cc2cc1CN(CCc1ccccc1)Cc1nnnn1C1CCCC1)OCCO3	nt	0%	45µM*	nt	-32%	-4%
COc1ccc(C(=O)O)cc1NC(=S)NC(=O)CSc1ccc(Cl)cc1	10%	0%	?	-7%	8%	6%
Cc1ccc(-n2sc3cc(F)ccc3c2=O)c(C)c1	11µM*	nt	nt	10µM*	nt	nt
CCOC(=O)C1CCCN(S(=O)(=O)c2ccc(S(=O)(=O)N3CCCC3)cc2)C1 (configuration not stated)	-1%	2%	0%	2%	nt	nt
c1ccc(-c2ccc(N3CCCC4(CCNCC4)C3)cc2)cc1	nt	nt	nt	-3%	nt	nt
COC(=O)C(O)(c1ccc(NC(=S)NC(=O)c2ccccc2)cc1)C(F)(F)F (configuration not stated)	-1%	12%	28µM*	-2%	12%	1%
CCOc1ccc(NC(=O)CCc2c(C)nc3cc(-c4ccccc4OC)nn3c2C)cc1	nt	nt	-5%	0%	nt	nt
CC1(c2nnc(Cc3ccccc3)o2)CC(c2cccc([N+](=O)[O-])c2)=NO1 (configuration not stated)	-3%	2%	45µM*	3%	nt	nt
CC(C)C(=O)Nc1nnc(NC(=S)Nc2ccccc2)s1	0%	2%	25µM*	0%	nt	1%
O=[N+]([O-])c1nn(-c2ccc3c(c2)OCCO3)n(O)c1=NC1CCCC1	10%	15%	9%	-5%	-2%	-3%
